Consider 32 compounds from PubChem BioAssay AID720706 (Broad Institute, 2013).

SMILES strings stand for the structures. Hit rate of the full screen: of about 350,000 compounds, about 5,500 (1.6%) were called active.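 Rule for the calls: active = significant combined selectivity score with lowered wild-type GFP, culture density cut under 30%, mutant RFP and density less affected; inactive = any of these conditions unmet.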 Shown is part of a subset that was picked to be rich in actives.

The nature of this experiment: GFP drop in mixed WT/humanized-ribosome E. coli culture – GFP/RFP fluorescence, OD600, single point, bacterial rRNA inhibitor project, primary screen (AID 720706). Particulars: E. coli WT GFP vs humanized-ribosome RFP mutants, 24 h; GFP signal change (wild-type ribosome): stronger effect = lower value, DMSO median 0, no signal -100; OD600 change: measured here: OD600 growth, DMSO median 0, no signal -100; RFP signal change: measured here: RFP humanized mutant strains, DMSO median 0, no signal -100, concentration not given here.
For `COC(=O)CSc1nnc(NC(=O)CCc2ccccc2)s1`, the GFP signal change (wild-type ribosome) is 7.96% (inactive), the OD600 change turned out to be 5.71% and the RFP signal change was -0.746%.
Taken in the same sequence, the figures for `Cc1ccc(OCCCC(=O)NC(C)c2ccccc2)c(C)c1` (stereo unspecified) were -20.1% (active), -9.71% and 4.93%.
As to `CO[C@@H](CN(C)C(=O)c1cnccn1)[C@H](C)CN([C@H](C)CO)S(=O)(=O)c1ccc(C)cc1`, the GFP signal change (wild-type ribosome) is 1.87% (inactive), the OD600 change is 2.69% and the RFP signal change was -1.48%.
With `COc1ccc(NC(=O)Nc2ccc3c(c2)C(=O)N([C@H](C)CO)C[C@@H](C)[C@H](CN(C)CC2CCCCC2)OCCCC[C@@H](C)O3)cc1`, the GFP signal change (wild-type ribosome) was 2.06% (inactive), the OD600 change was -1.06% and the RFP signal change was determined as 2.56%.
Taken in the same sequence, the figures for `CCCC#Cc1ccc([C@H]2[C@H]3CN(C(=O)Nc4cc(F)ccc4F)CC(=O)N3[C@H]2CO)cc1` were -18.4% (inactive), -50.2% and 11.1%.
On to `O=C(/C=C/c1cn(-c2ccccc2)nc1-c1ccc2c(c1)OCCO2)NCCCN1CCOCC1`, for which the GFP signal change (wild-type ribosome) is -59.2% (inactive), the OD600 change turned out to be -80.4% and the RFP signal change was -18.1%.
For `CC(=O)Nc1ccc(C=Cc2ccc([N+](=O)[O-])cc2)cc1`, the GFP signal change (wild-type ribosome) was 2.45% (inactive), the OD600 change is 3.79% and the RFP signal change is -1.71%.
As for `C[C@@H]1CN([C@@H](C)CO)C(=O)c2cc(-c3ccc(F)cc3)cnc2O[C@H]1CN(C)C(=O)c1ccncc1`, the GFP signal change (wild-type ribosome) was 5.96% (inactive), the OD600 change is 18.3% and the RFP signal change was -6.6%.
In the case of `CCCN(C)C[C@H]1OCCCC[C@@H](C)Oc2ccc(NC(=O)Nc3ccc(F)cc3)cc2C(=O)N([C@@H](C)CO)C[C@H]1C`, the GFP signal change (wild-type ribosome) is -3.85% (inactive), the OD600 change was -9.95% and the RFP signal change turned out to be 3.72%.
On to `C[C@@H]1CN([C@H](C)CO)C(=O)Cc2cc(NC(=O)C3CCCCC3)ccc2O[C@@H]1CN(C)Cc1ccc(C(F)(F)F)cc1`, for which the GFP signal change (wild-type ribosome) was -2.69% (inactive), the OD600 change is 1.55% and the RFP signal change is 2.15%.
With `CN1c2ccc(-c3ccccc3)cc2[C@@H]2[C@@H](CCN2C(=O)NC2CCCC2)[C@H]1CO`, the GFP signal change (wild-type ribosome) is -26.6% (inactive), the OD600 change was -47.4% and the RFP signal change was found to be 16.9%.
In the case of `Clc1ccc(Nc2ccc3ccccc3n2)cc1`, the GFP signal change (wild-type ribosome) was -54.6% (active), the OD600 change was -30% and the RFP signal change is -18%.
Take `O=C(NCCc1csc(-c2ccccc2)n1)c1ccccc1F`: the GFP signal change (wild-type ribosome) was -24.5% (active), the OD600 change was -9.12% and the RFP signal change was found to be 10.4%.
As to `O=C(C[C@@H]1CC[C@@H]2[C@H](COC[C@H](O)CN2S(=O)(=O)c2ccc(F)cc2)O1)NCc1ccc(Cl)c(Cl)c1`, the GFP signal change (wild-type ribosome) is -20.8% (inactive), the OD600 change was found to be -43.9% and the RFP signal change is 0.781%.
`COc1ccc(CNC(=O)COC(=O)c2ccc(C)c(S(=O)(=O)N3CCOCC3)c2)cc1OC`: the GFP signal change (wild-type ribosome) is -1.36% (inactive), the OD600 change is -0.45% and the RFP signal change was 4.29%.
Take `COCCNC(=O)C[C@H]1C[C@H]2c3cc(NS(C)(=O)=O)ccc3O[C@H]2[C@H](CO)O1`: the GFP signal change (wild-type ribosome) is 3.03% (inactive), the OD600 change came out at -0.685% and the RFP signal change was -2.39%.
With `S=C(Nc1ccc(Cl)cc1Cl)N1CCCC1`, the GFP signal change (wild-type ribosome) is -29.6% (active), the OD600 change was 3.51% and the RFP signal change turned out to be -5.19%.
Taken in the same sequence, the figures for `Cc1ccc2sc(NNC(=O)c3ccc4c(c3)OCCO4)nc2c1C` were -7.09% (inactive), -13.5% and 7.46%.
On to `COc1ccccc1C(=O)NCCn1cc(SCC(=O)NCc2ccco2)c2ccccc21`, for which the GFP signal change (wild-type ribosome) is -24.1% (active), the OD600 change was -15.6% and the RFP signal change came to 1.51%.
As to `O=C(CN1CCCCC1)NC(=O)Nc1ccccc1F`, the GFP signal change (wild-type ribosome) is 20.5% (inactive), the OD600 change was 19.5% and the RFP signal change was 2.38%.
For `CCc1ccccc1NC(=O)CN(C)C(=O)c1cc(C2CC2)nn1-c1ccccc1`, in that order: -2.02% (inactive), -16.5% and 3.78%.
`CN(C)CCOCCOc1ccc(Cl)c2ccccc12`: the GFP signal change (wild-type ribosome) was -18.5% (active), the OD600 change is -8.69% and the RFP signal change amounted to 3.22%.
For `CNC[C@@H]1Oc2ccc(NS(=O)(=O)c3c(C)noc3C)cc2CC(=O)N([C@@H](C)CO)C[C@@H]1C`, in that order: 1.9% (inactive), 3.17% and 1.62%.
Regarding `CCOc1ccc(-c2cc(C(=O)N/N=C/c3ccc(O)cc3)c3ccccc3n2)cc1`, the GFP signal change (wild-type ribosome) is 12.1% (inactive), the OD600 change is 6.6% and the RFP signal change was 2.19%.
As to `COCc1cn(CC[C@H]2CC[C@H](NC(=O)Cc3cccnc3)[C@H](CO)O2)nn1`, the GFP signal change (wild-type ribosome) is -2.43% (inactive), the OD600 change is -1.71% and the RFP signal change was -2.1%.
In the case of `O=C(Nc1cccc(F)c1)N1CC(=O)N2[C@H](CO)[C@H](c3ccc(C#CC4CC4)cc3)[C@@H]2C1`, the GFP signal change (wild-type ribosome) is 4.76% (inactive), the OD600 change came to 3% and the RFP signal change is 11.4%.
Turning to `Cc1cccc(C)c1N1C(=O)CN(Cc2ccccc2)C1=S`, the GFP signal change (wild-type ribosome) is -22.1% (active), the OD600 change is -16.8% and the RFP signal change is -3.28%.
As for `COc1cc(C(=O)NCc2cc3cc(Cl)ccc3n2C)cc(OC)c1OC`, the GFP signal change (wild-type ribosome) is 4.54% (inactive), the OD600 change is 12% and the RFP signal change was 5.4%.
For `CCc1nc2ccccc2c(C(=O)NCc2ccc(OC)cc2)c1C`, in that order: -3.42% (inactive), -5.87% and -3.53%.
In the case of `CC1CCCN(c2ccc(C(=O)NCCc3ccccc3)cn2)C1` (stereo unspecified), the GFP signal change (wild-type ribosome) is -19.9% (active), the OD600 change was -8.59% and the RFP signal change was found to be 0.765%.
Turning to `CC(=O)O[C@]1(C(C)=O)CC[C@H]2[C@@H]3C=C(C)C4=CC(=O)CC[C@]4(C)[C@H]3CC[C@@]21C`, the GFP signal change (wild-type ribosome) is -55.8% (inactive), the OD600 change was -76.8% and the RFP signal change was -10.6%.
Consider `COc1ccc(S(=O)(=O)Nc2ccc3c(c2)CC(=O)N([C@H](C)CO)C[C@H](C)[C@@H](CN(C)C(=O)NC(C)C)O3)cc1`, for which the GFP signal change (wild-type ribosome) is 1.06% (inactive), the OD600 change was 6.54% and the RFP signal change is -0.682%.
